# Hit rate of the full screen: of about 1,100 compounds, about 390 (35%) were called active. Another 30% or so got no clear call; they are omitted. Some of the results follow. Values without a mark were called inactive. Calls come from the whole dose curve; as a rule, active = well fitted inhibition curve with a large enough effect; inconclusive = small, poorly fitted or top-dose-only effect; inactive = flat fitted curve, though single readings scatter.
# Molecular target: Luciferin 4-monooxygenase (Photinus pyralis) (UniProt P08659)
# Test: qHTS of Nrf2 Activators: Hit Validation in Secondary FLuc Assay; note: nearly all actives have a fitted effect of over 65% in size
# Settings: firefly luciferase inhibition counter-screen, luminescence; series mostly up to 57.5 µM; activity, negative = inhibition: at the top concentration
# Summary of the method: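 Counter-screen on purified firefly luciferase with ATP and D-luciferin at Km concentrations; compounds flagged if they inhibit the enzyme, indicating possible reporter stabilization rather than ARE activation.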
# % is set by controls: 0 for no effect and ±100 for the full control effect; potency is the fitted concentration of half-maximal effect.
SMILES,"activity, negative = inhibition",Potency
Cc1nc(/N=C(\N)NC(=O)c2ccccc2)nc2ccccc12,,3.79 µM (active)
O=C1C(=Cc2cccc(Cl)c2)Cc2ccccc21,,1.07 µM (active)
Cc1cc(C)n2nc(-c3ccc(F)cc3)cc2n1,,1.51 µM (active)
Cc1ccc(Cn2c(/C=C/c3ccco3)nc3ccccc32)cc1,,6.01 µM (active)
CS(=O)(=O)N1CCN(c2ccccc2NC(=O)c2ccc([N+](=O)[O-])o2)CC1,3.04%,
O=C1N/C(=N\N=C\c2ccco2)SC1Cc1ccccc1[N+](=O)[O-] (configuration not stated),-29.9%,
CN1CCN(c2sc(S(C)(=O)=O)nc2S(=O)(=O)c2ccc(Cl)cc2)CC1,-0.708%,
CC(C)=NNc1cnnc2ccc([N+](=O)[O-])cc12,,10.7 µM (active)
Nc1nccc(/C=C/c2c(F)cccc2Cl)n1,,9.53 µM (active)
O=C(/C=C/c1cccs1)c1ccco1,,9.53 µM (active)
COC(=O)c1sccc1NC(=O)c1ccccc1,-5%,
O=C(N/N=C/c1ccsc1)c1ccc2ccccc2n1,,10.7 µM (active)
N=c1n(CCN2CCOCC2)c2ccccc2n1CC(=O)c1cccc([N+](=O)[O-])c1,4.81%,
O=C(Nc1ccc(F)cc1)c1sccc1SCc1cccc(C(F)(F)F)c1,-4.78%,
Cc1ccc(S(=O)(=O)c2cc3ccccc3oc2=O)cc1,-1.58%,
NS(=O)(=O)c1ccc(O)c(NC(=O)c2ccc([N+](=O)[O-])o2)c1,,16.9 µM (active)
CCc1c(C)sc(NC(=O)c2ccco2)c1C#N,,12 µM (active)
O=C(CNC(=S)NC(=O)c1ccccc1Br)c1ccccc1,-2.89%,
O=C1S/C(=C\C=C\c2ccco2)C(=O)N1c1ccc(O)cc1,,9.53 µM (active)
O=C(CN1CC(=O)Oc2ccccc21)OCC(=O)c1ccc(F)cc1,-0.826%,
N#Cc1sc2nc(-c3ccccc3)cc(C(F)(F)F)c2c1N,-16.1%,
COC(=O)c1ccccc1NC(=O)/C=C/c1ccco1,,8.49 µM (active)
O=C(Nc1ccc(F)cc1F)c1cc(-c2ccco2)nc2ccccc12,,6.75 µM (active)
CC(=O)Nc1ccc2nc(NC(=O)c3ccco3)sc2c1,,2.39 µM (active)

SMILES,"activity, negative = inhibition",Potency
O=C(NCC1CCCO1)c1ccc([N+](=O)[O-])o1 (configuration not stated),-0.921%,
Cc1ccnc(SCC(=O)c2ccc(Br)cc2)c1C#N,,6.01 µM (active)
CN1CCN(CCCNC(=O)c2cc3c(=O)n(C)c4ccccc4c3s2)CC1,-18.5%,
Cc1ccc(O)c(NC(=O)c2cc([N+](=O)[O-])ccc2Cl)c1,-21.1%,
O=C(NCc1ccco1)c1cc(=O)c2ccccc2o1,0.0894%,
Clc1ccsc1-c1csc(-c2cccnc2)n1,,3.38 µM (active)
Cc1ccc2nc(N(CCN(C)C)C(=O)/C=C/c3cccs3)sc2c1,-22.7%,
O=C(/C=C/c1ccco1)Nc1cccc2cccnc12,,4.78 µM (active)
Oc1ccccc1-n1nc2ccc3nonc3c2n1,-0.935%,
CCc1ccc(/C=C/c2c([N+](=O)[O-])c(=O)n(C)c(=O)n2C)cc1,-27.8%,
C/C(=N\NC(=O)c1cccc(Br)c1)c1ccccn1,,8.49 µM (active)
CNc1ccccc(C(=O)/C=C/c2ccccc2OC)c1=O,,5.36 µM (active)
Fc1cccc(Nc2nc3ccccc3n3cnnc23)c1,-2.42%,
O=[N+]([O-])c1ccc(/C=C/c2ccc3cccc([N+](=O)[O-])c3n2)cc1,-23.3%,
Cc1c(Nc2nc3ccccc3n3cnnc23)cccc1[N+](=O)[O-],0.0637%,
O=C(C=Cc1ccccc1Cl)c1ccccc1,,0.953 µM (active)
Cc1ccc(S(=O)(=O)c2nc(S(C)(=O)=O)sc2N2CCC3(CC2)OCCO3)cc1,0.757%,
Cc1cc(CNC(=O)c2cccc([N+](=O)[O-])c2)c2ccccc2n1,9.05%,
COc1ccc(NC(=O)c2cc(-c3ccco3)on2)c(OC)c1,-4.64%,
COc1ccc(/C(N)=N/OC(=O)c2cccc([N+](=O)[O-])c2)cc1,,1.51 µM (active)
C=CCc1cccc(C=Nc2cc(Br)ccc2O)c1O,-4.76%,
COC(=O)CSc1nc2ccccn2c(=O)c1C=O,6.66%,
COc1ccccc1NC(=O)c1ccc(Cl)c(S(=O)(=O)NCc2ccco2)c1,-25.3%,
Cc1cc(C)c(C#N)c(SCC(=O)c2ccccc2)n1,-6.37%,

SMILES,"activity, negative = inhibition",Potency
CC(C)(C)OC(=O)NCCC(=O)N/N=C/c1cccc2cccnc12,-3.55%,
COc1ccccc1NC(=O)/C=C\c1ccco1,,10.7 µM (active)
Cc1cccn2c(=O)c(C=NCCO)c(NCc3ccco3)nc12,-5.84%,
c1ccc(-c2nnc(-c3ccccc3)o2)cc1,,1.9 µM (active)
O=C1N/C(=C\c2ccsc2)C(=O)N1Cc1ccc(F)cc1,-2.1%,
O=[N+]([O-])c1cccc(-c2nnc(-c3ccccc3)o2)c1,,2.39 µM (active)
COC(=O)c1ccccc1NC(=O)c1cc(-c2ccco2)on1,-22.9%,
O=C(CC(=O)c1ccccn1)c1ccccc1,,5.36 µM (active)
CC(/C=C(\NC(=O)c1ccccc1)C(=O)N=Nc1c(O)[nH]c2ccc(C)cc12)=C\c1ccccc1,-11.7%,
COc1ccc2oc3ccccc3c(=O)c2c1,,8.49 µM (active)
Clc1ccccc1NN=Cc1ccccn1,,2.13 µM (active)
O=C(COCc1cc(-c2ccc(F)cc2)on1)Nc1cc(Cl)ccc1O,2.84%,
COc1cccc(C(=O)Oc2ccccc2/C=C\C(=O)c2cc3ccccc3o2)c1,,1.51 µM (active)
CS(=O)(=O)Cc1nc2ccccc2oc1=O,0.923%,
Nc1c(C(=O)C2CC2)sc2nc(-c3cccs3)cc(C(F)(F)F)c12,-23.9%,
O=C(CSc1nccc(-c2cccs2)n1)Nc1cccc(Cl)c1,-5.97%,
O=C(NC(=S)Nc1cnc2ccccc2c1)c1ccccc1,,3.38 µM (active)
O=C1S/C(=C\C=C\c2ccco2)C(=O)N1c1ccccc1,,6.75 µM (active)
Oc1c(-c2cc(-c3ccco3)[nH]n2)ccc2ccccc12,,0.953 µM (active)
Cc1ccc(Cc2c(-c3ccco3)nc3c4ccccc4ccn23)cc1,,0.239 µM (active)
Cc1cccc(-c2n[nH]c(=S)n2/N=C/C=C/c2ccco2)c1,,10.7 µM (active)
c1ccc(CNc2nc(NCc3ccco3)nc(N3CCOCC3)n2)cc1,5.72%,
O=C(Nc1ccccc1)Nc1cccc2nsnc12,,2.69 µM (active)
O=c1oc2ccc(Br)cc2cc1-c1nc2ccccc2o1,-2.54%,
